An excerpt weighted towards active compounds, which were near 19% of everything screened.
HT1080-NT tox = kills 2HG-producing HT-1080-NT fibrosarcoma cells | Potency, µM (top dose mostly 46.1 µM), hits mostly cytotoxic | HT-1080-NT fibrosarcoma viability, CellTiter-Glo ATP luminescence, 48 h | actives 1.6% (n = 360,000);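 further: NT is the 2HG producing partner of a matched IDH1 knockdown line; nearly all actives have a fitted effect of over 55% in size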
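HT-1080-NT; 750 cells/well; 5% FBS RPMI; 48 h compound, 37 degrees C; CellTiter-Glo luminescence; curve fitting and curve-class assignment.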
IL1B secr inh = blocks inflammasome-driven IL-1 beta release | THP-1 LPS/ATP IL-1B secretion, AlphaLISA, 16 h; active compounds read low | activity change, % at 57.5 µM | actives 4.7% (n = 360,000); in the data active means activity change below about -50%; inconclusive means mostly about -30% to -49%
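Secreted IL-1B measured by AlphaLISA bead assay after 16 h compound exposure of THP-1 cells; compounds (final up to 57.5 uM) added 1 h before LPS (250 ng/mL) and ATP (1.25 mM) stimulation; lower signal means less secretion.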
HT1080 IDH1KD tx = toxicity to HT-1080 IDH1 knockdown cells (counter line); HT-1080 IDH1 knockdown viability, ATP luminescence, 48 h; Potency, µM (highest dose often 46.1 µM), actives largely listed as cytotoxic; actives 2% (n = 360,000); AID 686971
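IDH1KD HT-1080 cells, 750/well, RPMI + 5% FBS; compound pinned after 2 h settling; 48 h, 37 °C; CellTiter-Glo luminescence; % activity normalised to DMSO and no-cell wells; curves fitted, classed by r2 and efficacy.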
DT40 TDP1 CPT = growth inhibition of DT40 Tdp1-/-;hTDP1 cells with camptothecin (screen for TDP1 inhibitors); chicken DT40 Tdp1-/-;hTDP1 cells + 20 nM CPT, ATP luminescence, 48 h; Potency, µM (doses to about 46.2 µM), usual class: inhibitors; actives 12% (n = 420,000); further: nearly all actives have a fitted effect of over 55% in size
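Chicken DT40 Tdp1-/- cells stably complemented with human TDP1 were seeded at 400 cells/well in medium containing 20 nM camptothecin, exposed to pin-transferred compounds, and grown at 37 °C for at least 48 hr. Viability was read as ATP luminescence.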
DT40 TDP1 no CPT = qHTS for Inhibitors of human tyrosyl-DNA phosphodiesterase 1 (TDP1): qHTS in cells in absence of CPT. DT40 Tdp1-/- hTDP1 cells, no CPT, ATP luminescence, 48 h. Potency, µM (doses to about 46.2 µM), usual class: inhibitors. actives 15% (n = 420,000); further: nearly all actives have a fitted effect of over 55% in size
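Growth kinetics read by CellTiter-Glo luminescence after ≥48 hr at 37 °C. Cells: DT40 Tdp1-/- stably carrying human TDP1, 400 per well, compound exposure in the absence of CPT (DMSO vehicle).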
Hits are given with their value; . = inactive; ? = inconclusive; / = no result given; [ ] = dose if it differs, or a comment. Unless noted, the call rests on the fitted dose curve; in most records, active means well fitted curve in the direction sought with a large enough effect; inconclusive means small, poorly fitted or top-dose-only effect, or another doubt; inactive means no such curve, though single readings can be large; an effect the other way counts as inactive or inconclusive.

SMILES	HT1080-NT tox	IL1B secr inh	HT1080 IDH1KD tx	DT40 TDP1 CPT	DT40 TDP1 no CPT
COC(=O)CN1C(C(=O)c2ccccc2)=C(OC(=O)c2ccccc2)c2ccccc2S1(=O)=O	/	/	/	16µM	26µM
COC(=O)c1ccccc1NC(=S)NC(NC(=O)COc1ccccc1)C(Cl)(Cl)Cl (centres undefined)	.	-76.6	.	.	.
COc1ccc(C(=O)C(=O)N2CCN(c3ccc(C)cc3)CC2)cc1OC	.	.	.	?	?
C=CCC[C@@H](Cc1ccc(F)cc1)C(=O)OC[C@@H](NC(=O)[C@@H](CC=C)CC(=O)N[C@H](CO)Cc1ccccc1)C(C)(C)C	?	.	.	23.1µM	16.4µM
O=C(c1ccoc1)N1CCC(CO)(CCc2ccccc2)CC1	.	.	.	.	.
Cc1cc(N2CCOCC2)n2ncc(-c3ccc(Cl)cc3)c2n1	.	.	.	.	.
O=C(CCc1c[nH]c2ccccc12)OCC(=O)N1CCN(S(=O)(=O)c2ccccc2)CC1	.	.	.	.	.
Cc1cccc(C)c1NC(=O)CSCC(=O)c1ccc(O)c(O)c1	?	.	?	?	?
Cc1cc(Nc2ccc(Br)cc2F)n2nc(C)nc2n1	.	.	.	?	.
CC(C)c1ccccc1NC(=O)Nc1nnc([C@@H]2C[C@H](O)[C@@H](CO)O2)s1	.	.	?	.	.
O=C(CCCc1c[nH]c2ccccc12)NCCc1c[nH]c2ccccc12	.	?	.	?	16.4µM
CCOC(=O)c1c(C)[nH]c(C(=O)OC(C)C(=O)NC2CCCCC2C)c1C (centres undefined)	?	.	.	?	?
CCOC(=O)C1CCN(S(=O)(=O)c2cc(Br)cc3c2N(C(=O)C2CC2)CC3)CC1	.	.	.	?	.
c1cc(Nc2cccc3nccnc23)c2nccnc2c1	.	-54.1	.	.	.
O=C1c2ccccc2C(=O)N1CCCCc1cn(C[C@H]2CC[C@H](Cn3cc(CCCCN4C(=O)c5ccccc5C4=O)nn3)O2)nn1	.	.	.	?	21µM
COC(=O)C(NC(=O)c1ccccc1)C(C)(C)SCc1ccccc1 (centres undefined)	.	.	.	?	18µM
COCCCN(Cc1cc(OC)c(OC)c(OC)c1)C(=S)Nc1cccc(Cl)c1	.	.	.	?	9.2µM
Cc1cccc(NS(=O)(=O)c2ccc(Cl)c(C(=O)Nc3ccccc3C)c2)c1	/	/	/	?	15µM
CN1/C(=C\C(=O)Nc2cccc(Cl)c2)C(C)(C)c2ccccc21	?	-72	?	?	23µM
Cc1cc(C)cc(NC(=O)c2cc(S(=O)(=O)N3CCc4ccccc43)cn2C)c1	/	/	/	.	.
O=C(CSc1nc2ccccc2[nH]1)NC1CCCC1	.	.	.	.	.
COc1cccc(N(C(=O)c2snc(C(N)=O)c2N)C(C(=O)NCc2ccccc2)c2ccc(O)cc2)c1 (centres undefined)	.	-53	.	?	18µM
CN1CCN(C(=S)c2cn(Cc3cccc(F)c3)c3ccccc23)CC1	.	.	.	?	20.6µM
COc1ccc(-c2csc3nc[nH]c(=O)c23)cc1OC	.	.	.	.	.
Cc1cc(C)cc(Cn2c3ccc(NC(=O)NCc4ccc(F)cc4)cc3c(=O)n2C)c1	.	.	.	?	?
SMILES	HT1080-NT tox	IL1B secr inh	HT1080 IDH1KD tx	DT40 TDP1 CPT	DT40 TDP1 no CPT
C/C(=N\Nc1ccc([N+](=O)[O-])cc1)c1cccc(N)c1	.	.	.	?	21µM
C/C(=N\Nc1cc(N2CCOCC2)ncn1)c1cccc([N+](=O)[O-])c1	.	.	.	?	16.4µM
C=CCNc1nc(N2CCCC2)nc2ccccc12	.	.	?	16µM	16µM
O=[N+]([O-])c1cc(S(=O)(=O)N2CCCCC2)ccc1NCc1cccc(Cl)c1	.	.	?	.	29µM
Cc1cc(C)nc(N/N=C2/CCCC/C2=C\c2ccccc2)n1	?	?	?	2.1µM	1.2µM
COc1ccc(CN(C2CC2)S(=O)(=O)c2ccccc2Br)cc1	.	.	.	?	?

Bioassay records from PubChem.
